# In the library only some 1.8% were active in any assay of this set; here they are far more common.
# PrPC TRFRET: inhibitors of human cell surface prion protein PrPC; P04156; TR-FRET read-out; inhibition, % at 13.8 µM; 370,000 compounds, 0.43% hits; AID 720596; in the data active = inhibition above about 24%; note: 0% = median of the test wells and 100% = reference compound wells
# PfHsp40 yeast: restores yeast growth despite PfHsp40 toxicity; S. cerevisiae expressing PfHsp40, growth rescue, ATP luminescence; growth rescue, % at 12.5 µM; 340,000 compounds, 0.68% hits; in the data active = growth rescue above about 28%, passing the limit was not always enough;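 note: yeast W303a lacking pdr1 and pdr3 grown in galactose medium; growth measured after three days at 30 °C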
# PriA SSB inh: inhibitors of Klebsiella pneumoniae PriA binding to SSB C-terminal tail. AlphaScreen SSBct-PriA binding, biotinylated peptide. inhibition, % at 33 µM. 430,000 compounds, 0.6% hits; in the data active = inhibition mostly above about 37%, no sharp cut-off; inactive = mostly below about 20%;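 note: plate controls were negative control peptide for no effect and reference peptide for full effect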
# PrP UTR inh: inhibition of PrP 5' UTR reporter expression | AID 488862 | 340,000 compounds, 0.35% hits | cell-based PrP 5' UTR mRNA reporter, plate reader | inhibition, % (no concentration beside the values); in the data active = inhibition above about 52%; note: 0 = median of the neutral control wells
# MazF activator: increases E. coli MazEF RNase cleavage of RNA. P0AE70. FAM/BHQ RNA-DNA oligo cleavage fluorescence, 5 h. activation, % at 20 µM. 350,000 compounds, 0.32% hits. AID 504720; in the data active = activation above about 50%
# PrPC TRFRET cf: confirmation of inhibitors of cell surface human prion protein; inhibition, % at 13.8 µM; AID 743200; shares compounds with PrPC TRFRET; 1,500 compounds, 65% hits; cell surface PrPC level, TR-FRET; in the data active = inhibition above about 25%
# LD9 cytotox: counter-screen for PrPc inhibitors: cytotoxicity in LD9 cells. shares compounds with PrPC TRFRET. luminescence viability. inhibition, % at 13.8 µM. 1,500 compounds, 29% hits. AID 743201; in the data active = inhibition above about 9.5%
# Starred values were filed as active, the others as inactive; x = no result given.
SMILES,PrPC TRFRET,PfHsp40 yeast,PriA SSB inh,PrP UTR inh,MazF activator,PrPC TRFRET cf,LD9 cytotox
Cc1ccc(NC(=O)c2cc(S(=O)(=O)N(C)C)ccc2N2CCCC2)cc1F,63*,0,-1,-15,5,54*,-6
Cc1ncc(CO)c(/C=N/NC(=O)c2cc3c(s2)CCCC3)c1O,40*,19,x,13,-12,23,15*
Cc1ccccc1C(=O)NN1C(=O)CSC1=S,34*,-1,7,-12,-15,11,-6
Cc1ccc(-c2cc(N)n[nH]2)cc1,5,-1,7,-22,0,x,x
Cc1ccc2nc(Br)c3c(c2c1)OC(CBr)C3 (centres undefined),29*,1,-10,-11,4,43*,-4
Cc1onc(-c2c(F)cccc2Cl)c1C(=O)Nc1nccs1,-3,-1,-17,-14,-3,x,x
Cc1ccccc1C(=O)NCC(=O)Nc1ccccc1C(F)(F)F,5,0,-3,-4,8,x,x
Cc1[nH]n(-c2ccccc2)c(=O)c1C=NNc1nncc(-c2ccccc2)n1,x,x,97,x,x,x,x
CCCCCCCC/C=C\CCCCCCCC(=O)O,8,0,-6,4,-30,x,x
Cc1nc(N2CCN(Cc3ccc4c(c3)OCO4)CC2)c2oc3ccccc3c2n1,48*,0,6,-10,4,11,15*
CCCCn1c(=N)n(CC(=O)c2ccc(Br)s2)c2ccccc21,37*,0,-8,-33,16,83*,28*
CC(C)c1oc(=O)cc2c1[C@@H](O)[C@H]1OC(=O)[C@@]3(C)CC[C@@H](O)[C@@]2(C)C13 (some centres undefined),62*,0,-7,-9,3,52*,13*
O=C(N/N=C/c1ccc(O)cc1O)c1ccc(CN2C(=O)c3cccc4cccc2c34)cc1,31*,16,x,22,26,29*,19*
O=C(O)CN1C(=O)N/C(=C\c2cccn2-c2ccc(P(=O)(O)O)cc2)C1=O,-2,-1,0,-8,5,x,x
Cc1ccc(Cc2nc(-c3ccncc3)no2)cc1,72*,2,-3,-26,1,5,2
O=C(CCc1nnc(Cc2c[nH]c3ccccc23)o1)NCCC1CCCCO1 (centres undefined),-2,x,x,x,-11,x,x
CC(C)(C)c1ccc2c(c1)OC(C(=O)N/N=C/c1ccc[nH]1)CO2 (centres undefined),2,x,x,x,x,x,x
C=CCOc1cccc(C=NNC(=O)CC(=O)NC2CCCCC2)c1,x,x,0,x,x,x,x
Cc1cc(O)cc(O)c1/C=N/NC(=O)c1ccc2c(c1)OCCO2,32*,x,x,x,1,25*,21*
COC(=O)[C@]12C[C@H](CC(=O)N3CCCCC3)C(=O)N(CCC3=CCCCC3)C1=C[C@H](C(C)C)O[C@@H]2C1CC1,29*,x,x,x,x,32*,-2
CC1CCCCC1Nc1nc2ccc(Cl)cc2n2cnnc12 (centres undefined),34*,27*,2,1,-1,18,-1
Fc1ccc(-n2nnnc2-c2cnc(-c3cccs3)nc2C(F)(F)F)cc1,53*,-2,-14,-7,-2,48*,40*
NC(=O)c1cccc(-c2cc(Nc3ccc(OC(F)(F)F)cc3)ncn2)c1,51*,1,-13,-15,7,24,7
CC(=O)c1cnn(-c2ccc(Cl)cc2)c1C,-3,-2,-12,-8,-4,x,x
O=C1C(=C(c2ccccc2)N2CCOCC2)Cc2ccccc21,33*,x,x,x,5,4,98*
SMILES,PrPC TRFRET,PfHsp40 yeast,PriA SSB inh,PrP UTR inh,MazF activator,PrPC TRFRET cf,LD9 cytotox
COc1cc(Cn2c3ccc(NC(=O)CCc4ccc(O)cc4)cc3c(=O)n2C)ccc1F,28*,x,x,x,x,20,-5
Cc1cc(C(=O)Nc2c(C(N)=O)oc3ccccc23)nn1C,x,x,-4,x,x,x,x
COC(=O)/C=C/S(=O)(=O)c1ccc(NC(C)=O)cc1,77*,5,-16,-5,-1,-1,94*
COc1ccccc1-c1nnc(Nc2nc3c(OC)cccc3s2)o1,42*,0,0,37,11,69*,40*
Cc1ccccc1S(=O)(=O)Nc1ncnc2sccc12,-3,1,-8,-18,4,x,x
COc1ccc(N2CCN(C(=O)Oc3ccc([N+](=O)[O-])cc3)CC2)cc1,-3,x,x,x,x,x,x
Cc1ccc2[nH]c3c(=S)nc[nH]c3c2c1,129*,0,-18,-46,1,147*,4
CC1CCCCC12NC(=O)N(CC(=O)OCC(=O)Nc1ccc(F)cc1[N+](=O)[O-])C2=O (centres undefined),-11,-1,-4,3,7,x,x
CCCCCCCCN1C(=O)[C@@H](CC(=O)N2CCCC2)C[C@@]2(C(=O)OC)C1=C[C@H](C(C)C)O[C@@H]2C1CC1,30*,x,x,x,x,36*,-3
COc1ccc(-c2c(C#N)c(SCC(=O)Nc3nsc(-c4ccc(Cl)cc4)n3)nc3c2C(=O)CC(C)(C)C3)cc1,x,x,-1,x,x,x,x
CCc1nc(SCC(=O)NNC(=O)c2ccc(OC)cc2)c2ccccc2n1,109*,-2,-6,-23,8,116*,-10
Cc1ccc2c(Cl)c(C(=O)NCC3CCCO3)sc2c1 (centres undefined),25*,0,-9,-41,-5,37*,1
Cc1nc(NC2CCCCC2)c2nnn(Cc3ccccc3Cl)c2n1,2,5,-25,-16,-12,x,x
O=C(NC(=S)N1CCCc2ccccc21)c1ccc(Cl)cc1,2,2,19,-58,2,x,x
CCCN1CCCc2cc(CCNC(=O)c3cc(OC)cc(OC)c3)ccc21,x,x,59,x,x,x,x
O=C(NN=Cc1cccc(OC2CSC2)c1)c1ccccc1O,x,x,-21,x,x,x,x
Cc1cc(CNC(=O)c2cc(COc3c(F)cccc3F)on2)nn1C,0,0,-7,4,-1,x,x
Cc1ccc(C(=O)Nc2cccc(C(=O)NCc3ccco3)c2)cc1,39*,-1,2,-53,3,22,17*

# From PubChem BioAssay
